The source of these data is PubChem BioAssay (NCI).

About 83,000 compounds went through this panel and 20% of them were active in at least one assay; those are over-represented in the sample as a whole.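 Growth was measured after 48 h exposure to one concentration of compound in 96-well plates. Values under 10 count as active.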 Values without a mark were called inactive. The source made the active and inactive calls.

What all share (test): NCI-60 one-dose screen, 48 h (100 = growth as untreated, 0 = no growth, -100 = all killed)
Holding throughout (details): 10 µM unless noted

Assay [1] relates to HCT-15 colon.
The test system of assay [2] is HT29 colon.
Assay [3] deals with SNB-75 CNS.
In assay [4] the test system is SNB-19 CNS.
Assay [5] deals with U251 CNS.
For assay [6], the system named is PC-3 prostate.
Assay [7] deals with SK-MEL-5 melanoma.
For assay [8], the system named is UACC-62 melanoma.
Assay [9] relates to LOX IMVI melanoma.
Assay [10] has as its system SK-MEL-28 melanoma.
Assay [11] has as its system SK-MEL-2 melanoma.
Assay [12] concerns EKVX NSCLC.
In assay [13] the test system is SN12C renal.
The subject of assay [14] is UO-31 renal.
In assay [15] the test system is TK-10 renal.
In assay [16] the test system is ACHN renal.
Assay [17] relates to CAKI-1 renal.
The test system of assay [18] is A498 renal.
Assay [19] relates to CCRF-CEM leukemia.
The subject of assay [20] is MOLT-4 leukemia.

In the case of `Nc1nc(N)c2c(n1)NC(c1cccc(Nc3ccnc4cc(C(F)(F)F)ccc34)c1)CC(c1ccc3c(c1)OCO3)=N2` (stereo not given), the growth in [1] is 37.4%; in assay [2], 23.8%; in assay [3] it was 78.7%; in assay [4], 76.5%; in assay [5], 56.4%; in [6], 48.5%. Moreover, the growth in assay [7] is 66.4%; in assay [8], 90.6%; in [9], 65.7%; in [10] it was 96.3%; in assay [11] it was 61.6%; in [12], 76.7%. The growth in [13] was 81.6%; in [14] it was 69.2%; in assay [15] it was 90.1%; in assay [16], 102%; in assay [17], 59.6%; in assay [18] it was 87.9%. For the same compound, the growth in assay [19] was 50.9%; in assay [20], 29%.
Turning to `O=c1c2ccccc2n(C[C@H]2CO2)c2ccccc12`, the growth in assay [1] is -16.8% (active); in [2], 2.83% (active); in [3] it was -29.4% (active); in assay [4], 22.3%; in assay [5], -6.13% (active); in assay [6] it was 19.2%. For the same compound, the growth was -80.8% (active) in assay [7]; -83.4% (active) in assay [8]; -54.3% (active) in [9]; 2.83% (active) in [10]; -64.5% (active) in assay [11]; 16.3% in assay [12]. The growth in [13] was 6.14% (active); in assay [14], -27.5% (active); in assay [15], 4.13% (active); in assay [16], -26.6% (active); in assay [17] it was -9.84% (active); in [18] it was 96.1%. Further, the growth in assay [19] is 6.9% (active); in assay [20] it was 0.563% (active).
For `CSc1nc2ccc(C)cc2cc1/C=C1/C=C(c2ccccc2)NC1=O`, the growth was 57.4% in assay [1]; 57.6% in [2]; 26.4% in assay [3]; 67.3% in assay [4]; 16.3% in assay [5]; 68.4% in assay [6]. In addition, the growth in assay [7] is 80.4%; in assay [8] it was 71.9%; in assay [9] it was 45.3%; in assay [10], 79.1%; in assay [11] it was 89.5%; in [12], 61.4%. Also, the growth in [13] was 32.6%; in [14], 12.8%; in assay [15], -6.59% (active); in assay [16] it was -52.8% (active); in assay [17], 5.73% (active); in assay [18], 41.7%. Also, the growth in assay [19] was 48.3%; in assay [20], 44.1%.
For `C=CCn1cc(-c2nc3ccccc3s2)c2cc(-c3ccc4c5c(cccc35)C(=O)N(CCO)C4=O)ccc21`, the growth was 94.3% in assay [1]; 98.2% in [2]; 98.9% in assay [3]; 93.1% in assay [4]; 97.2% in [5]; 83.7% in assay [6]. Further, the growth was 96.1% in assay [7]; 94.9% in assay [8]; 95.4% in [9]; 110% in [10]; 105% in assay [11]; 81.3% in assay [12]. Also, the growth in assay [13] was 89.2%; in assay [14] it was 62.7%; in assay [15] it was 138%; in assay [16] it was 94.5%; in assay [17], 75.2%; in [18], 113%. Moreover, the growth in [19] is 104%; in assay [20], 91.3%.
On to `CCOC(=O)CC[C@H](NC(=O)c1ccc(N(C)Cc2cnc3nc(N)nc(N)c3n2)c2ccccc12)C(=O)OCC`, for which the growth in [1] is 30%; in assay [2] it was 12.5%; in assay [3], 76%; in assay [4], 33.7%; in [5], 33%; in [6], 24.3%. Moreover, the growth in [7] is 23.4%; in [8], 18.5%; in assay [9] it was 17.6%; in [10], 47.8%; in assay [11] it was 51.9%; in assay [12] it was 75.2%. For the same compound, the growth in assay [13] was 35.6%; in assay [14] it was 20.9%; in [15], 43.8%; in [16], 25%; in [17] it was 24.1%; in [18], 35.1%. The growth in assay [19] was 10.5%; in assay [20], 24.8%.
Take `CCN(CC)C(=O)C1=C(C)NC(=O)NC1c1ccc2c(c1)OCO2` (stereo not given): the growth in assay [1] is 105%; in assay [2], 107%; in assay [3], 93.3%; in assay [4], 96.2%; in assay [5], 102%; in [6] it was 98.5%. The growth was 101% in assay [7]; 102% in assay [8]; 95.6% in [9]; 115% in [10]; 108% in assay [11]; 99% in assay [12]. Also, the growth is 107% in assay [13]; 81.4% in [14]; 100% in assay [15]; 103% in assay [16]; 93.1% in assay [17]; 111% in assay [18]. The growth in [19] and in assay [20] was 104% throughout.
Take `O=C(Nc1cc(Cl)cc(Cl)c1)Oc1c(Cl)c(Cl)c(Cl)c(Cl)c1Cl`: the growth in assay [1] is 77.8%; in assay [2], 73.2%; in assay [3], 71.3%; in assay [4], 66.1%; in [5], 62.9%; in assay [6], 42.2%. In addition, the growth in assay [7] was 41.5%; in assay [8] it was 65.7%; in [9], 72.5%; in assay [10] it was 84.8%; in [11], 64%; in assay [12], 64.2%. The growth in assay [13] was 71.2%; in assay [14] it was 58.4%; in assay [15] it was 113%; in [16], 65.8%; in assay [17], 68.1%; in [18], 19.6%. Also, the results for the growth in assay [19] and in assay [20] were 47.7% and 63.5%, respectively.
For the compound `O=C(O)CCCCCCCCCCN1C(=O)/C(=C2/C(=O)N(CC(=O)O)c3ccc(Br)cc32)SC1=S`, the growth in assay [1] is 44.2%; in [2] it was 100%; in assay [3] it was 92.5%; in assay [4], 99.9%; in [5], 72%; in assay [6] it was 74.8%. The growth in assay [7] was 81.2%; in assay [8] it was 80.3%; in assay [9] it was 78.2%; in [10], 104%; in assay [11] it was 100%; in assay [12], 97.2%. The growth in [13] was 86.3%; in [14] it was 72.8%; in assay [15], 128%; in [16], 84.2%; in assay [17], 83.8%; in assay [18] it was 95.2%. The growth in [19] was 71.4%; in assay [20], 34.2%.
